Reference: PubChem BioAssay (NCI)
“And” between values parts separate entries of the source, which are not always exact repeats. Equal entries are not always repeated. Compounds without any hit were thinned out: in the full panel of roughly 83,000, 20% have a hit.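 The endpoint reported here, percent growth, reads 100 for growth as untreated, 0 for no net growth and -100 for all cells dead.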 The source made the active and inactive calls. How the source made its calls: active means growth percent below 10; inactive means the rest.

system: MDA-MB-468 breast; assay: NCI-60 one-dose screen, 48 h (100 = growth as untreated, 0 = no growth, -100 = all killed); conditions: 10 µM unless noted

SMILES	growth
CC(=O)N1N=C(c2ccc(-n3ccc(C(F)(F)F)n3)c(F)c2)CC1c1ccc[nH]1 (stereo not given)	117% (inactive)
COc1cccc(/C=C2\Oc3cc(OCCCN4CCCC4)ccc3C2=O)c1OC	93.2% (inactive)
COc1cc(/C=C/C(=O)N2CCN(C(=O)/C=C/c3cc(OC)c(OC)c(OC)c3)CC2)cc(OC)c1OC	102% (inactive)
O=C(/C=C\c1cccc([N+](=O)[O-])c1)/C=C/c1cccc([N+](=O)[O-])c1	91.4% (inactive)
COc1ccc(C(O)(CCC(C)C)C(CN2CCOCC2)c2ccc(Cl)cc2)cc1 (stereo not given)	80.6% (inactive)
CCCCCCCCCCCCCCC(C(=O)OCC)C(=O)OCC	95.9% (inactive)
c1ccc2c(N=NSc3ncnc4nc[nH]c34)c3ccccc3nc2c1	-55.1% (active)
COc1ccc(NC(=O)COCCOCCNC[C@@H]2C(=O)O[C@H]3[C@H]2CC/C(COC(=O)OC/C2=C/CC[C@@]4(C)O[C@H]4[C@H]4OC(=O)[C@@H](CN(C)C)[C@@H]4CC2)=C\CC[C@@]2(C)O[C@@H]32)c(O)c1C(N)=O	-19.5% (active)
C[C@H](NC(=O)c1c(N)nn2cccnc12)c1cc2cccc(C#Cc3cnn(C)c3)c2c(=O)n1-c1ccccc1	-21.2% (active)
CC1(C)N=C(N)N=C(N)N1c1cccc(CCCCOc2ccccc2)c1	10.1% (inactive)
O=C1Nc2cc(Cl)ccc2/C1=C\c1ccc(OCc2ccc([N+](=O)[O-])cc2)cc1	52% (inactive)
Cc1cc(Cc2cc(C)c(N)cc2N)c(N)cc1N	95.4% (inactive)
CCCCCC(=C/c1ccccc1)/C=N/N=C(N)N	-87.4% (active)
Cc1cc(C)c2c(c1)N1OC(C2)C[C@H]1/C=C/c1ccccc1 (stereo not given in full)	92.4% (inactive)
COc1ccc(C2CC(c3cccc(Nc4ccncc4)c3)=NN2c2ccccc2)cc1 (stereo not given)	15.7% (inactive)
O=[N+]([O-])c1ccc(Cl)c(-c2cc(CCCCO)on2)c1	98.3% (inactive)
OC(CBr)c1ccnc2ccccc12 (stereo not given)	100% (inactive)
CCN(CC)CC[n+]1cc2cc(OC)c(OC)cc2c2ccc3cc4c(cc3c21)OCO4	-27% (active)
N#C/C(=C1C=C/C(=N\O)C(Cl)=C\1)c1ccccc1	41.2% (inactive)
O=C(O)COc1ccc(Cl)c(Cl)c1	99.5% (inactive)

SMILES	growth
O=C(/C=C/c1cccc(B(O)O)c1)c1cccc(B(O)O)c1	-84.9% (active)
Cc1cc(NCCCCNc2ccnc3cc(Cl)ccc23)nc(Nc2ccc(C(=O)N3CCCCC3)cc2)n1	-42.3% (active)
COc1cc(O)c2c(c1)[C@H]1O[C@@H]1C[C@H](O)[C@H](O)C(=O)/C=C\C[C@H](C)OC2=O	-1.54% (active)
CC(C)[N+](C)(C)CC(O)COc1cccc2ccccc12 (stereo not given)	104% (inactive)
COc1cc(-c2nc(SC(C)C)nc(Nc3cccc(C)c3)c2C#N)cc(OC)c1OC	117% (inactive)
Nc1ccc2ccccc2c1-c1c(N)ccc2ccccc12	11.8% (inactive)
COc1ccccc1/C=C\C(=O)c1ccccc1	82.7% (inactive)
CNC(=O)c1cc(Oc2ccc3nc(NC(=O)c4cc(C(F)(F)F)cc(C(F)(F)F)c4)sc3c2)ccn1	23% (inactive)
CS(=O)(=O)c1ccc(-c2nn(-c3ccccc3)cc2/C=N/NC(=O)c2nc(N)n[nH]2)cc1	98.2% (inactive)
CCc1ccc(NC(=O)N[C@@H](Cc2cccc(F)c2)C(=O)N[C@@H]2C(=O)N3CCC[C@H]3C(=O)N3CCCC[C@H]3C(=O)N[C@@H](CO)C(=O)N3C[C@H](C)C[C@H]3C(=O)O[C@H]2C)c(F)c1	-7.85% (active)
O=c1c(Br)ccc(Br)cc1Br	-65.9% (active)
Cc1ccc(C(=O)c2sc3nc4c(cc3c2N)CCCC4)c(C)c1	32.3% (inactive)
Cc1sc2nc(N3CCCCC3)[nH]c(=O)c2c1C	96.6% (inactive)
CC1CCc2c(sc3nc(SCC(=O)N/N=C/c4cccc(O)c4O)n(-c4ccccc4)c(=O)c23)C1 (stereo not given)	77.7% (inactive)
NC1=Nc2cc(OCCCN3Cc4ccccc4C3)c(OCC3CC3)cc2C12CCCC2	31.9% (inactive)
N#CC1c2ccccc2C=CN1C(=O)c1ccccc1 (stereo not given)	108% (inactive) and 96.5% (inactive)
O=C(CNc1nc(-c2cccc([N+](=O)[O-])c2)cs1)Nc1cccc([N+](=O)[O-])c1	14.3% (inactive)
COc1cc2c(=O)n(CCCn3ccnc3)c3c4cc5c(cc4ccc3c2cc1OC)OCO5	-37.3% (active)
COc1ccc(-c2ccc(O)c(C(=O)/C=C/c3cc(OC)c(OC)c(OC)c3)c2)cc1	85.2% (inactive)
O=C1Nc2cc(-c3cccc(O)c3)ccc2/C1=C/c1ccc[nH]1	7.4% (active)
